Screens: PubChem, National Center for Advancing Translational Sciences (NCATS)
Rab9 prom act = activators of Rab9 promoter; 2.8% of 320,000 active; Potency, µM (top dose mostly 9.22 µM), inactives show at the top dose activation, negative = inhibition, most hits filed as activators; Huh7 Rab9 promoter-luciferase reporter, luminescence, 24 h; note: % of control where 0% means no effect; nearly all actives have a fitted effect of over 60% in size
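Promoter activation is measured as luciferase luminescence in Huh7 cells stably transfected with a Rab9 promoter–luciferase construct, following 24 h compound exposure at 37 °C and 10 min reagent incubation at ambient temperature.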
NPC1 prom act = NPC1 promoter activation | Potency, µM (series often up to 9.22 µM), inactives show top-dose activation, usual class: activators | 2.4% of 320,000 active | Huh7 NPC1 promoter luciferase reporter, 24 h | AID 485313; note: % of control where 0% means no effect; nearly all actives have a fitted effect of over 60% in size
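Huh7 reporter cells (NPC1 promoter driving luciferase) are dosed with compound for 24 h at 37 °C, 5% CO2; luciferase detection reagent is then added and luminescence measured after 10 min at ambient temperature.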
SMN2 splice up = enhancers of SMN2 splice variant expression; HEK293 SMN2-luciferase splicing reporter, luminescence, 30-36 h; Potency, µM (titrated, usually from 46.1 µM), without a hit: at the highest dose activity change, positive = activation, most hits filed as activators; 2.8% of 210,000 active; note: % of control where 0% means no effect; nearly all actives have a fitted effect of over 55% in size
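HEK293 cells carry an SMN2 minigene-luciferase reporter in which exon 7 inclusion puts luciferase in frame. Cells were seeded at 2000 cells/well, attached for 10-12 hours, then exposed to compounds for 30-36 hours at 37C before ONE-Glo luminescence.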
ELG1 genotox = genotoxicity induction in ELG1-luciferase HEK293T cells; AID 504466; Potency, µM (titrated, usually from 46 µM), without a hit: at the top dose activity change, positive = activation, most hits filed as activators; 1.3% of 330,000 active; HEK293T ELG1-luciferase reporter, luminescence, 16 h; note: % of control where 0% means no effect; nearly all actives have a fitted effect of over 60% in size
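Screening used a luciferase reporter fused to human ELG1 in HEK293T cells. Luminescence was read on a CCD plate imager after 16 hr exposure and 30 min ONE-Glo incubation.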
KinaseGlo FLuc = blocks Kinase-Glo luciferase, a counter-screen artifact | Potency, µM (highest dose often 38.3 µM), for inactives: at the highest dose activity change, negative = inhibition, most hits filed as inhibitors | Kinase-Glo luciferase, ATP luminescence, 8 min | Q27757 | 0.28% of 200,000 active; note: % is set by controls: 0 for no effect and ±100 for the full control effect; nearly all actives have a fitted effect of over 60% in size
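Compound is pinned into ATP-containing buffer (10 uM ATP, imidazole pH 7.2, 7 mM MgCl2). Kinase-Glo luciferase reagent is then added. Light output is recorded following an 8-min room-temperature incubation.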
FLuc modulator = inhibits or activates purified firefly luciferase, miR-21 counter-screen | P08659 | 6.9% of 360,000 active | purified FLuc, Km substrates, luminescence inhibition | Potency, µM (highest dose often 57.5 µM), without a hit: at the highest dose activity change, negative = inhibition, actives largely listed as inhibitors;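 note: plate controls were vehicle for no effect and reference inhibitor for full effect; nearly all actives have a fitted effect of over 55% in size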
Target sequence (P08659 whole entry, looked up): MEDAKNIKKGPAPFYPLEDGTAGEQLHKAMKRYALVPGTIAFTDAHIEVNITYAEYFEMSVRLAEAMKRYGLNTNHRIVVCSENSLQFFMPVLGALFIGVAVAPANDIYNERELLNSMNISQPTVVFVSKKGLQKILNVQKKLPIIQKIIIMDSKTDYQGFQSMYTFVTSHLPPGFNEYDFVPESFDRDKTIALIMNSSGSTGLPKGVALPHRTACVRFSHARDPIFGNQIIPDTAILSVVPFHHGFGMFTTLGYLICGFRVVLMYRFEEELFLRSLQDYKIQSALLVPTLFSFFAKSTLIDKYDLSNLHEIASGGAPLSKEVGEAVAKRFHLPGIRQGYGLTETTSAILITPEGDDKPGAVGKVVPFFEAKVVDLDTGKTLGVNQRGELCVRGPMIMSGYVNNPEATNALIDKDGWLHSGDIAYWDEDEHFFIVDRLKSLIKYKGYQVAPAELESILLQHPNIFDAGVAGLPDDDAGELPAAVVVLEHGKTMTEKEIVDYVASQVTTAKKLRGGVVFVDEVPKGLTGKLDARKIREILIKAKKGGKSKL
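Purified P. pyralis luciferase, 10 nM final, with Km-level 10 uM D-luciferin and 10 uM ATP in 50 mM Tris acetate pH 7.5, 10 mM Mg acetate, 0.01% Tween-20, 0.05% BSA; 6-point qHTS titration about 60 µM downward; luminescence read.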
The depositor's hits bear a star; ? = inconclusive; / = no result given. A selection: hits, their analogues and other compounds. The true share with any hit is near 7.5%. Calls come from the whole dose curve; as a rule, active = well fitted curve in the direction sought with a large enough effect; inconclusive = small, poorly fitted or top-dose-only effect, or another doubt; inactive = no such curve, though single readings can be large; an effect the other way counts as inactive or inconclusive. Potency is the fitted concentration of half-maximal effect.

SMILES	Rab9 prom act	NPC1 prom act	SMN2 splice up	ELG1 genotox	KinaseGlo FLuc	FLuc modulator
CC(C)Oc1ccc(C(=O)N2CCN(c3nc4c(F)cc(F)cc4s3)CC2)cc1	/	/	/	/	/	-3%
Cc1c(NC(=O)c2cn3ccccc3n2)cccc1-n1cnnn1	18%	25%	/	13%	/	?
O=C(COC(=O)c1c2c(nc3ccccc13)CCCCC2)c1ccc(Cl)s1	13%	1%	1%	-9%	3%	13µM*
O=C(COC(=O)/C=C/c1ccccc1Cl)NCCNC(=O)COC(=O)/C=C/c1ccccc1Cl	-4%	-5%	/	-1%	/	1%
Cc1ccc2cc3c(N)c(C(=O)N4CCOCC4)sc3nc2c1	4µM*	0.32µM*	/	1.2µM*	/	2.4µM*
COCCn1c(C)cc(C(=O)CSc2nnc3ccccn23)c1C	?	?	?	0.58µM*	?	1.3µM*
Cc1cccc(-c2cc(C(=O)Nc3cccnc3)c3ccccc3n2)c1	4%	-3%	/	-15%	/	15µM*
Cc1ccsc1/C=N/NC(=O)c1cc(-c2ccncc2)nc2ccccc12	-28%	-17%	-33%	2%	-4%	-20%
CCOC(=O)c1c(C)[nH]c(C(=O)C(C)Sc2ccc(Cl)cc2)c1C (stereo not drawn)	?	14%	2%	1%	-3%	27µM*
COc1cccc(C(=O)c2cn(CC(=O)NCCc3ccccc3)c3nc(C)ccc3c2=O)c1	/	/	/	/	/	1%
Cc1cc2ccccc2n1-c1ccc(C(=O)N2CCC(C(=O)NCc3ccccc3Cl)CC2)s1	/	/	/	/	/	-19%
CCOc1ccccc1NS(=O)(=O)c1c(C)noc1C	2%	3%	28%	23µM*	-2%	-3%
Cc1ccnc(NS(=O)(=O)c2ccc(NC(=O)c3nc(SC(C)C)ncc3Cl)cc2)n1	/	/	-3%	/	/	?
Cc1ccc(NC(=O)c2ccc3nc[nH]c3c2)c(O)c1	?	3.2µM*	13µM*	?	-4%	19µM*
Cc1cccc(C=Nc2ccc3c(c2)oc2ccccc23)c1O	4µM*	26%	10µM*	16%	-2%	?
Cc1ccc(-c2nc(Nc3cccc(O)c3)c3ccccc3n2)cc1	-7%	2%	/	-8%	/	21µM*
O=C(CN1C=NS(=O)(=O)c2ccccc21)Nc1ccc(F)cc1	/	/	/	/	/	-3%
Cc1ccc(NC(=O)c2cncc(Br)c2)c(O)c1	?	?	?	-1%	-1%	17µM*
CCN(CC)CCCNC(=O)c1ccc2c(c1)sc1nc(-c3ccc(C)cc3)cn12	/	/	/	/	/	-10%
CC(=O)c1ccc(NC(=O)c2cc3nc4c(c(C(F)(F)F)n3n2)CCCC4)cc1	?	23%	20%	11%	2%	?
Cc1nn(CC(=O)Nc2cccc(C(F)(F)F)c2)c(=O)c2nn(-c3ccccc3)c(C)c12	/	/	/	/	/	-16%
COc1cccc(NC(=O)CCc2c(C)nc3ncnn3c2C)c1	/	/	5%	/	/	4%
FC(F)(F)c1cnc2c(-c3ccc(Cl)cc3Cl)noc2c1	2%	2%	-11%	1%	2%	-4%
Cc1nc(Nc2ccc3c(c2)OCO3)c2oc3ccccc3c2n1	4%	16%	-14%	2%	-8%	30µM*
Cc1nc(CNC(=O)c2cc(COc3ccc(F)cc3Cl)on2)cs1	0%	-1%	/	1%	/	27µM*
SMILES	Rab9 prom act	NPC1 prom act	SMN2 splice up	ELG1 genotox	KinaseGlo FLuc	FLuc modulator
CCCC(=O)Nc1nc2ccc(NC(=O)c3ccccc3F)cc2s1	-12%	-30%	/	-2%	-2%	-22%
NNC(=O)c1csc(COc2cc(Cl)cc(Cl)c2)n1	-3%	-6%	/	1%	/	4%
COc1ccc(N2CCN(C(=O)CCc3c(C)nc4cc(-c5cccc(F)c5)nn4c3C)CC2)cc1	/	/	5%	/	/	-13%
O=C(c1cc2ccccc2c(=O)o1)N1CCCCCC1	13%	1%	2%	15%	-3%	24µM*
Cc1ccc(OCc2cc(C(=O)N3CCN(C)C[C@@H]3c3ccccc3)no2)cc1C	2.5µM*	2.8µM*	/	?	/	21µM*
COc1ccc(OC)c(Nc2nc(-c3ccncc3)nc3ccccc23)c1	-14%	-24%	/	-3%	/	-1%
O=C(CC1S/C(=N/N=C/c2cccnc2)NC1=O)Nc1ccccc1 (stereo not drawn)	-2%	-4%	-3%	-11%	2%	?
